Screening data from PubChem BioAssay.
TLR4-MyD88 BLA: TLR4-MyD88 interaction inhibition in cells | AID 861 | hit rate 0.18% among 200,000 | O00206+Q99836 | HeLa CL3-4 TLR4/MyD88 BLA complementation, FRET ratio | inhibition, % at 8.4 µM; in the data active means inhibition above about 25%
NOD2 RIPK2 PPI: inhibitors of human NOD2-RIPK2 interaction; hit rate 0.38% among 360,000; O43353; inhibition, % at 4.98 µM; CHO BLA complementation NOD2-RIPK2, CCF4 ratio; in the data active means inhibition above about 21%
GRK2 inh: inhibitors of human GRK2 displacing RNA aptamer; P25098; bead flow cytometry, FAM-aptamer displacement from GRK2; inhibition of aptamer binding, % at 10 µM; hit rate 0.59% among 330,000; AID 488847;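 active means inhibition of aptamer binding above 40%, roughly 3 SD of noise, on plates passing a quality check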;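 further: median bead fluorescence of bound FAM aptamer so fluorescent compounds give negative values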
Target sequence (P25098 whole entry, looked up): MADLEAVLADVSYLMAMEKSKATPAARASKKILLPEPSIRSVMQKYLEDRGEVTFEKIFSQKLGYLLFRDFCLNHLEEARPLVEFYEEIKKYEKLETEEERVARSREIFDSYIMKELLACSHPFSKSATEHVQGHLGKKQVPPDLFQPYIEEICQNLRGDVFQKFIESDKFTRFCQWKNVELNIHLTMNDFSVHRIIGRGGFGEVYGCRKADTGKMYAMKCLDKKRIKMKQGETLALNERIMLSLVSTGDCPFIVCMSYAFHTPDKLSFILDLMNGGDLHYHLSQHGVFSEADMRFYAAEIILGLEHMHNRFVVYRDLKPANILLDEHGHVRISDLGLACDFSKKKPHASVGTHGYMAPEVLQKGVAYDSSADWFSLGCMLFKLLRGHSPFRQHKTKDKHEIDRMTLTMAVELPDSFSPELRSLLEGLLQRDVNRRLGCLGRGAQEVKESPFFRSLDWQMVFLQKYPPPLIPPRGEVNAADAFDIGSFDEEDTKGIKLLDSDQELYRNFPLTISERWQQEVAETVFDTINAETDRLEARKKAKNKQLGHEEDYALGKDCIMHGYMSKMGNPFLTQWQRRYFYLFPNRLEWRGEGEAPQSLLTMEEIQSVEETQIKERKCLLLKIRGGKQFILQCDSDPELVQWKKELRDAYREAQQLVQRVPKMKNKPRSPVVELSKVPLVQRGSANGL
ANO1 activ: activators or potentiators of mouse TMEM16A chloride channel; AID 623877; HEK293 TMEM16A/YFP-H148Q/I152L, iodide quench fluorescence; hits give low values; B-score at 10 µM; hit rate 0.3% among 340,000;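 active means fluorescence-ratio B-score plate-corrected deviation score at least 3 library SD below zero, with starting fluorescence score within 5 deviations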;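 further: channel opened by trigger with iodide after compound preincubation; score built on the fluorescence ratio of max minus min over baseline; more negative score means more quench and so TMEM16A activation or potentiation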
TMEM16A inh: inhibitors of mouse TMEM16A calcium-activated chloride channel | Q8BHY3 | HEK293 TMEM16A/YFP iodide influx fluorescence, ionomycin | normalized B-score (activity score, 25-100; higher = stronger inhibition) at 10 µM | hit rate 1.2% among 310,000;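 active means ratio plate-corrected score three or more library SD toward inhibition, starting fluorescence score within five deviations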;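 further: score derived from kinetic fluorescence span divided by baseline fluorescence per well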
TLR9-MyD88 inh: blocks human TLR9 binding to MyD88; hit rate 0.21% among 340,000; CHO BLA complementation TLR9-MyD88, CCF4 FRET ratio; Q9NR96+Q99836; inhibition, % at 4.98 µM;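 active means inhibition above the mean over all tested compounds plus 3 SD, cut at about 21% in these data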
GRK2 CP1: human GRK2 inhibition confirmation, cherry pick 1; bead-bound GRK2, FAM-aptamer displacement, flow cytometry; aptamer displacement, % at 10 µM; shares compounds with GRK2 inh; hit rate 4% among 2,000; AID 504451;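 active means aptamer displacement above 40%, near three times the noise of non-fluorescent compounds, on plates passing quality checks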;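 further: negative values mostly reflect intrinsic compound fluorescence rather than true enhancement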
FAM quench CP1: aptamer fluorescence quenching in GRK2 counter-screen. 2,000 tested, under 10 active. fluorescence response (% of DMSO), % at 10 µM. shares compounds with GRK2 inh. Carboxyfluorescein RNA aptamer on beads, flow cytometry quenching; hits give low values. AID 504580;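 active means compounds that quench the bead-bound fluorescent RNA probe, cutting fluorescence to under half of the solvent control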;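 further: counterscreen run without GRK2 so only probe quenching by compound is measured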
GRK2 CP2: confirmation of human GRK2 inhibitors binding RNA aptamer site; shares compounds with GRK2 inh; bead-bound GRK2, FAM-aptamer displacement, flow cytometry; inhibition of aptamer binding, % at 10 µM; 360 tested, under 10 active;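 active means inhibition of aptamer binding above 40%, about triple the noise seen with nonglowing compounds, on plates passing quality control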;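 further: negative values mostly come from compounds that fluoresce themselves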
FAM quench SP: quenches fluorescent RNA aptamer, GRK2 hit artifact | carboxyfluorescein RNA aptamer beads, flow cytometry quenching; hits give low values | shares compounds with GRK2 inh | fluorescence response vs DMSO, % at 10 µM | AID 588494 | 360 tested, under 10 active;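 active means response vs DMSO under 50%, meaning signal dropped by over half, treated as fluorescence quencher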;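 further: labelled aptamer on streptavidin beads without GRK2 as a quench counter-screen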
Numbers stand for hits; – = inactive; · = not tested or not shown. This is a sample that favours compounds with a hit; in the whole collection about 2.2% have one here.

SMILES	TLR4-MyD88 BLA	NOD2 RIPK2 PPI	GRK2 inh	ANO1 activ	TMEM16A inh	TLR9-MyD88 inh	GRK2 CP1	FAM quench CP1	others
CCc1nc2c(OCC3CCCCC3)cccn2c1N(C)C(=O)c1ccc(C)cc1	·	–	·	·	·	·	·	·
Cn1c(=O)[nH]c(=O)c2c1nc(SCC(=O)O)n2CCc1ccccc1	–	–	–	–	–	–	·	·
Cn1c(=O)[nH]c(=O)c2c1nc(SCCN1CCOCC1)n2CCCc1ccccc1	–	–	–	–	–	–	·	·
Nc1[nH]c(C(=O)c2ccccc2)c(-c2ccncc2)c1C(=O)NC1CC1	·	–	·	·	·	·	·	·
CC(C)CNC(=O)CSc1nc2nn(-c3ccccc3)c(=O)c-2c2n1CCCCC2	–	–	–	–	–	–	–	–
CC(C)(C)c1ccc(C(=O)N2CCC(C(=O)NCCC3=CCCCC3)CC2)cc1	–	–	74	–	–	–	–	–
Cc1ccc(C(O)c2ncc(-c3ccccc3C(F)(F)F)[nH]2)cc1F (centres undefined)	·	–	·	·	·	·	·	·
CC1(C(=O)NS(=O)(=O)c2ccc(Cl)cc2)CCN1C(=O)C1(c2ccc(Cl)cc2)CCC1 (centres undefined)	·	–	·	·	·	·	·	·
COCCCNC1=C(Cl)C(=O)c2ccccc2C1=O	·	–	–	–	–	–	·	·
COc1cc(/C=N/Nc2nc3ccccc3s2)cc([N+](=O)[O-])c1O	·	–	68	–	–	–	–	–
Cc1nc2ccc(-c3nc4ccc(N)cc4[nH]3)cc2[nH]1	–	–	88	–	–	–	–	–
O=C(CSc1nc2ccccc2c(=O)n1CC1CCCO1)Nc1ccccc1Cl (centres undefined)	·	–	–	–	–	–	·	·
CCOc1ccc(-c2cc(NC(=O)c3c(F)cccc3F)c(C(=O)O)s2)cc1	·	–	–	·	–	–	·	·
N=c1oc2cc(O)ccc2cc1C(=O)Nc1ccccn1	–	·	–	·	–	·	·	·
COc1cc(C(=O)OCC(=O)NC2CCCCC2)cc2c1OCCO2	·	–	–	–	·	–	·	·
COc1ccc(C)cc1N1CC(C(=O)Nc2ccccc2N2CCCCC2)CC1=O (centres undefined)	·	–	78	–	·	–	–	–
CCCOC(=O)c1cc(-c2ccc(/C=C3/C(=O)N(C)C(=O)C(C#N)=C3C)o2)ccc1Cl	–	–	52	–	–	–	–	–
O=C1NCCN(Cc2ccc(-c3ccccc3)cc2)C1CC(=O)N1CCN(CCO)CC1 (centres undefined)	–	–	100.0	–	–	–	–	–
Cc1cccc(N(C)C(=O)CCS(=O)(=O)c2cccc3nonc23)c1	–	–	–	–	–	–	·	·
Cc1cc(C)cc(NC(=O)COC(=O)COc2ccc(N(C)S(=O)(=O)c3cccs3)cc2)c1	·	–	41	–	·	–	–	–
O=C(CSc1nc2ccccc2[nH]1)Nc1ccc2c(c1)OCCO2	–	–	–	–	–	–	·	·	GRK2 CP2=–;FAM quench SP=–
COCc1ccc(C(=O)NC2CCCc3c2cnn3-c2ccc(C)c(C)c2)o1 (centres undefined)	·	–	–	–	–	–	·	·
Cn1c(=O)[nH]c(=O)c2c1nc(SCCN1CCOCC1)n2Cc1ccccc1	–	–	89	–	–	–	–	–
CCN(CC)C(=O)CSc1nc2sc3c(c2c(=O)n1CCCOC)CCC3	·	–	–	–	–	–	·	·	GRK2 CP2=–;FAM quench SP=–
COc1cc(C(=O)NCCCN2CCCC2=O)cc(OC)c1OC	–	–	94	–	–	–	–	–
SMILES	TLR4-MyD88 BLA	NOD2 RIPK2 PPI	GRK2 inh	ANO1 activ	TMEM16A inh	TLR9-MyD88 inh	GRK2 CP1	FAM quench CP1	others
Cn1ccc2cc3c(cc21)CCN3C(=O)Nc1cccnc1	·	–	57	–	–	–	–	–
O=c1[nH]c(SCc2ccccc2Cl)nc2c1CCC2	–	–	–	–	–	–	·	·
C/C(=N\NC(N)=S)c1ccc2c(c1)OCCO2	·	–	–	–	–	–	·	·
CC(=O)n1cc([C@@H]2C=C(C(=O)Nc3ccccc3)O[C@H](OCc3ccc(CO)cc3)C2)c2ccccc21	–	–	64	–	–	–	–	–
Cc1ccc2nc(SCC(=O)Nc3ccc4c(c3)OCCO4)[nH]c2c1	–	–	–	–	–	–	·	·	GRK2 CP2=–;FAM quench SP=–
COc1ccc(-c2nc3ccccc3c(=O)n2CC(C)C)cc1	·	–	98	–	–	–	–	–
CCN(CC)CCNc1nc2c(c(=O)[nH]c(=O)n2C)n1CC(O)COc1ccc(Cl)cc1Cl (centres undefined)	–	–	–	–	–	–	·	·
CCCNC(=O)c1cc(C2CCCCN2S(=O)(=O)Cc2cccc(C(F)(F)F)c2)on1 (centres undefined)	·	–	·	·	·	·	·	·
O=C(NC(NC1CCS(=O)(=O)C1)C(Cl)(Cl)Cl)c1cccc(Cl)c1 (centres undefined)	–	–	51	–	–	–	–	–
Cc1cc(C)nc(/N=C2\NC(=O)CC(C(=O)O)N2c2ccc(F)c(Cl)c2)n1 (centres undefined)	–	·	–	·	–	·	·	·
O=C1ON=C(c2ccccc2)/C1=C\c1ccco1	·	–	–	–	–	–	·	·
Cc1cc(CNC(=O)CC2C(=O)NCCN2Cc2ccccc2)nn1C (centres undefined)	·	–	–	–	–	–	·	·
O=C(CCS(=O)(=O)c1ccccc1)Nc1ccc(Cl)cn1	·	–	–	–	–	–	–	–
CCOC(=O)c1c(-c2cccs2)csc1NC(=O)CSc1ncn[nH]1	–	–	90	–	–	–	–	–
COc1ccccc1-c1cc(C(F)(F)F)nc(N2CCCC2)n1	–	–	–	–	–	–	·	·
CCn1cc(CNC(=O)C2C3CCC(C3)C2C(=O)O)cn1 (centres undefined)	–	–	–	–	–	–	–	–
Cc1cccc(NC(=O)COC(=O)c2ccc(S(=O)(=O)N3CCCCCC3)cc2)c1	·	–	·	–	·	–	–	–
O=C(CNC(=O)c1ccco1)NNC(=O)c1cccc(Cl)c1	·	–	–	–	·	–	·	·
Nc1ccc(CCNc2ncnc3c2ncn3[C@@H]2O[C@H](CO)[C@@H](O)[C@H]2O)cc1	·	–	–	–	–	–	–	–
O=S(=O)(Nc1nc2cc3c(cc2nc1Cl)OCCO3)c1ccccc1	–	–	48	–	–	–	–	–
NC(=O)c1ccsc1NC(=O)COC(=O)c1ccc([N+](=O)[O-])o1	·	–	80	–	·	–	–	–
Cc1cc(C)nc(/N=C2\NC(=O)CC(C(=O)O)N2CCc2c[nH]c3ccccc23)n1 (centres undefined)	–	–	60	–	–	–	–	–
